Our source for the growth values is PubChem BioAssay (NCI).

Holding throughout (assay): NCI-60 one-dose screen, 48 h (100 = growth as untreated, 0 = no growth, -100 = all killed)
Details in all cases: 10 µM

The test system of assay [1] is DU-145 prostate.
In assay [2] the test system is K-562 leukemia.
For assay [3], the system named is MALME-3M melanoma.
In assay [4] the test system is MDA-MB-231 breast.
Assay [5] concerns RXF 393 renal.
In assay [6] the test system is SF-268 CNS.
For assay [7], the system named is SF-295 CNS.
Assay [8] concerns SF-539 CNS.
Assay [9] has as its system UACC-257 melanoma.
Assay [10] relates to M14 melanoma.
The subject of assay [11] is HCT-15 colon.
Assay [12] has as its system HT29 colon.
Assay [13] relates to SNB-75 CNS.
For assay [14], the system named is SNB-19 CNS.
Assay [15] relates to PC-3 prostate.
The test system of assay [16] is SK-MEL-5 melanoma.
Assay [17] deals with UACC-62 melanoma.
In assay [18] the test system is LOX IMVI melanoma.
The subject of assay [19] is SK-MEL-28 melanoma.

The panel holds about 83,000 compounds, 20% with a hit somewhere; the sample as a whole holds those more often.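 Values shown are percent growth following 48 h exposure of cells in 96-well plates to a single concentration of compound; below 10 was considered active.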 Unmarked numbers belong to inactive results. Calls of active or inactive are those of the source.

Regarding `COc1cc2cc(Oc3ccc(NC(=O)Nc4cccc(C(F)(F)F)c4)cc3)c(C)nc2cc1OC`, the growth in [1] was 26.7%; in assay [2] it was 11.5%; in assay [3] it was 7.22% (active); in [4], -8.32% (active); in assay [5], -13.1% (active); in assay [6], 29.2%. The growth in assay [7] is -15% (active); in [8], 11.7%; in assay [9], -14.5% (active); in assay [10], 22.7%; in assay [11] it was 15.2%; in assay [12], 6.55% (active). The growth in assay [13] is 13%; in [14], 31.4%; in assay [15], 0.0827% (active); in assay [16], -86.1% (active); in [17] it was 14.5%; in [18] it was 9.78% (active). Besides, in assay [19], the growth is 26.7%.
For `CC(=O)Nc1ccc(S(=O)(=O)c2ccnc3cc(Cl)ccc23)cc1`, the growth in [1] is 53.7%; in assay [2], 78.9%; in assay [3], 66.5%; in [4] it was 88.3%; in assay [5], 66.7%; in [6], 82.8%. Further, the growth in assay [7] was 97.2%; in assay [8], 99.5%; in assay [9] it was 64.4%; in assay [10], 95.3%; in [11], 63.8%; in assay [12] it was 93.7%. In addition, the growth was 76.5% in [13]; 102% in assay [14]; 96% in assay [15]; 71.8% in [16]; 77.7% in [17]; 73.7% in [18]. The growth in [19] was 78.1%.
`N#Cc1c(-c2ccc(Cl)cc2)n(O)c2ccccc12`: the growth was 25.4% in [1]; 11.6% in assay [2]; 6.37% (active) in assay [3]; 30.5% in [4]; 9.91% (active) in assay [5]; 32.5% in assay [6]. The growth in assay [7] is 42.1%; in [8], -10.1% (active); in [9], 47.4%; in [10], 13.5%; in assay [11], 22.6%; in assay [12] it was 82.8%. Further, the growth in assay [13] is 12.5%; in [14], 11%; in assay [15] it was 41.2%; in [16], -57.5% (active); in [17], 8.34% (active); in assay [18] it was 23.8%. Further, the growth in assay [19] was 15.6%.
As to `COc1cc2c(cc1NC(=O)C(Cl)Cl)-c1ccc(NC(=O)C(Cl)Cl)cc1C2`, the growth in [1] is -68.4% (active); in assay [2] it was 20.7%; in [3], 115%; in assay [4] it was -18% (active); in [5], -59.2% (active); in assay [6], -31.2% (active). The growth is -12.8% (active) in [7]; -14.9% (active) in assay [8]; -13.1% (active) in assay [9]; 69.8% in assay [10]; -7.21% (active) in assay [11]; -35.3% (active) in assay [12]. In addition, the growth in [13] was -29.6% (active); in assay [14], 3.35% (active); in assay [15], 18.8%; in assay [16], 22.5%; in assay [17], -22.2% (active); in [18] it was 67%. In addition, the growth in assay [19] was -54.7% (active).
With `COc1ccc(-c2nn(-c3cccc(Cl)c3)cc2-c2cc(-c3ccccc3)[nH]c(=O)c2C#N)cc1`, the growth was 47.1% in [1]; 44.9% in [2]; 24.7% in [3]; -8.6% (active) in assay [4]; -25.6% (active) in [5]; 34.8% in assay [6]. Further, the growth in [7] is -36% (active); in [8], -45.9% (active); in assay [9] it was 75.5%; in assay [10], 32.5%; in assay [11] it was 63.8%; in [12] it was 55.6%. Besides, the growth in assay [13] is 38.4%; in assay [14], 45.2%; in assay [15], 71.6%; in assay [16] it was 39.9%; in assay [17], 35%; in assay [18], 55.6%. In addition, the growth in assay [19] is 71%.
`O=C1/C=C/[C@@H](O)[C@@H]2C[C@@H](O)C[C@H]2/C=C/CCC[C@H](CCc2ccc(C(F)(F)F)cc2)O1`: the growth is 19.5% in [1]; 11.7% in assay [2]; -13.9% (active) in assay [3]; -84% (active) in assay [4]; -31.6% (active) in assay [5]; 4.75% (active) in [6]. Besides, the growth in [7] is 11.4%; in [8] it was 25.2%; in assay [9], 10.5%; in [10], 7.65% (active); in assay [11] it was -3.05% (active); in assay [12] it was -36.7% (active). In addition, the growth in [13] was -13.5% (active); in assay [14] it was 17.6%; in assay [15], 8.76% (active); in assay [16] it was -87.2% (active); in [17], 6.89% (active); in assay [18] it was -71.8% (active). Besides, the growth in assay [19] is 2.07% (active).
Take `COc1cc(-c2nn(-c3cccc(NC(=O)CCN4CCN(Cc5ccccc5)CC4)c3)cc2-c2ccncc2)ccc1Cl`: the growth in [1] is 7.55% (active); in assay [2], -43.1% (active); in [3], -60.7% (active); in [4], -14.7% (active); in [5] it was -50.6% (active); in assay [6], 19.1%. Besides, the growth is -46.5% (active) in [7]; -74.3% (active) in [8]; -58.2% (active) in assay [9]; -61.3% (active) in assay [10]; 11.8% in assay [11]; -20.2% (active) in assay [12]. The growth in [13] is -10.3% (active); in [14], 39.9%; in assay [15] it was 7.06% (active); in assay [16], -95.3% (active); in assay [17] it was 10.7%; in assay [18], -88.6% (active). In [19], the growth was -85.4% (active).
Turning to `N#CC1=CC2CN(Cc3ccccc3)C1C1C(=O)N(c3ccccc3)C(=O)C21` (stereo unspecified), the growth is 105% in [1]; 92.4% in assay [2]; 111% in assay [3]; 106% in assay [4]; 103% in assay [5]; 107% in [6]. The growth in assay [7] was 98.7%; in assay [8], 98.5%; in assay [9], 97.5%; in assay [10], 86.4%; in [11] it was 96.5%; in assay [12] it was 103%. In addition, the growth in [13] is 91.1%; in assay [14], 101%; in [15], 101%; in assay [16], 93.3%; in assay [17], 90.7%; in [18], 89.2%. The growth in [19] is 102%.
With `O=C1/C=C/[C@@H](O)[C@@H]2C[C@@H](O)C[C@H]2/C=C/CCC[C@H](C(F)(F)F)O1`, the growth in assay [1] is 28.2%; in assay [2], 20.7%; in assay [3], -10.9% (active); in assay [4], -31.8% (active); in assay [5] it was -28.8% (active); in assay [6], 17.9%. Also, the growth in assay [7] is 78%; in [8], 21.4%; in [9], 6% (active); in [10] it was 13.4%; in [11], 6.45% (active); in assay [12] it was -28.3% (active). Also, the growth in assay [13] was 39.1%; in assay [14] it was 65.6%; in [15] it was 25.1%; in assay [16] it was -98.3% (active); in [17] it was -3.9% (active); in assay [18], -90.6% (active). The growth in assay [19] is -8.65% (active).
